# Assay results as given in PubChem BioAssay AID709 (SRMLSC, 2007).
# Out of some 65,000 compounds screened, about 3,600 (5.5%) were called active. The full list was thinned out, with actives kept by preference. A number with no mark means an inactive call.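 How the source made its calls: active means at 10 µM, mean starting fluorescence two-fold or more over control wells; inactive means the rest.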
# Assay: intrinsic fluorescence of library compounds, ex339/em460 – biochemical, MLSMR library, data from DPM-DC assay, artefact control, profiling panel (AID 709);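 further: signal is the first read of a kinetic run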
# Settings: compound autofluorescence, ex339/em460 nm, NADH buffer; at 10 µM; stronger effect = higher value; 1 = no-compound wells, NADH background
row,SMILES,fluorescence fold increase
1,O=C(CN1CCN(C(=O)c2cccc(F)c2)CC1)Nc1ccccc1F,1.17
2,Cc1cc(C)n2nc(C(=O)Oc3ccc4c(c3)OCO4)nc2n1,1.15
3,O=C(Nc1ccc(S(=O)(=O)N2CCCCC2)cc1)c1cnccn1,1.14
4,O=c1c(-c2ccc3c(c2)OCCO3)c(C(F)(F)F)oc2cc(O)cc(O)c12,1.07
5,CCOC(=O)C1CCN(C(=O)C2CCN(S(=O)(=O)N3CCCC3)CC2)CC1,1.03
6,O=C(COC(=O)c1ccc(Oc2ccccc2)cc1)Nc1nnc(-c2ccccc2)o1,1.19
7,O=C(Cn1nnc2ccccc2c1=O)Nc1cc(C(F)(F)F)ccc1N1CCOCC1,1.02
8,CN(C(=O)COc1ccccc1)c1nnc(-c2ccncc2)s1,5 (active)
9,Cc1nc(SCC(=O)Nc2cc(C)on2)c2c(C)c(C)sc2n1,1.11
10,CC1Oc2ccccc2N(Cc2cccnc2)C1=O (centres undefined),1.14
11,CCCCC(=O)Nc1cc(C)c2c(=O)oc3ccccc3c2n1,1.19
12,Cc1ccc(C)c(NC(=O)C2CCCN2C(=O)OC(C)(C)C)c1 (centres undefined),1.17
13,O=C(COc1ccccc1F)NC1CC1,1.01
14,O=S(=O)(O)CCN1CCOCC1,1.15
15,COc1ccc(-n2ncc3c(N4CCc5ccccc54)ncnc32)cc1,3.76 (active)
16,c1ccc(-c2oc3ncnc(N4CCOCC4)c3c2-c2ccccc2)cc1,2.38 (active)
17,COC(=O)c1ccc(OC(=O)c2nn(C)cc2Cl)c(OC)c1,1.11
18,C=CCn1c2ccccc2c2nnc(SC(CC)C(=O)Nc3nc(C)c(C(=O)OCC)s3)nc21 (centres undefined),1.22
19,N#Cc1nc(Cc2ccccc2)oc1NCCc1ccccc1,1.1
20,Cc1ccc(C)c(S(=O)(=O)n2cnc3ccccc32)c1,1.02
21,Cc1ccc(S(=O)(=O)N2CCC(C(=O)N[C@@H](C)C(=O)NCCc3ccccc3)CC2)cc1,1.11
22,COC(=O)c1[nH]c2ccccc2c1NC(=O)CN1CCCc2ccccc21,1.14

row,SMILES,fluorescence fold increase
1,CCOC(=O)c1ccc(NC(=O)CSc2ncccn2)cc1,1.02
2,COc1ccc(S(=O)(=O)Nc2ccc3c(c2)OCO3)cc1Cl,1.03
3,CC(C)c1nc(N2CCOCC2)c(C#N)c2c1COC(C)(C)C2,2.28 (active)
4,COC(=O)C(C)C1Sc2ccccc2NC1=O (centres undefined),1.01
5,COCCn1c(=O)[nH]c2cc(C(=O)NCc3cccnc3)ccc2c1=O,1.48
6,CCCCc1cc(=O)oc2cc(C)cc(OCc3nn[nH]n3)c12,3.84 (active)
7,O=C1[C@@H]2C(Cc3ccc(O)cc3)NC3(C(=O)Nc4ccc(F)cc43)[C@@H]2C(=O)N1c1ccc(F)cc1 (some centres undefined),1.1
8,CCOC(=O)c1ccc(CS(=O)c2ccc(Cl)cc2)o1 (centres undefined),1.02
9,O=c1[nH][nH]c(=O)c2cc(N3CCCC3)ccc12,2.65 (active)
10,CCOC(=O)CSc1nc2c(c(=O)n(Cc3ccccc3Cl)c(=O)n2C)n1C,1.06
11,CCOC(=O)c1nc(-c2ccc3c(c2)OCO3)[nH]c1C,1.4
12,CC(C)(CNCC(O)c1ccccc1)N1CCOCC1 (centres undefined),1.05
13,CC12CCC(C(=O)N(CCC#N)CCC#N)(CC1=O)C2(C)C (centres undefined),1.07
14,C[N+](C)(C)CCNC(=O)c1c(O)c2c([nH]c1=O)CCCC2,1.18
15,COc1ccccc1Oc1ccc(S(=O)(=O)Nc2cccnc2)cc1,1.1
16,COc1ccc2c3c(c(=O)oc2c1OCC(=O)C(C)(C)C)CCCC3,2.12 (active)
17,Cc1cc(NCc2ccco2)n2c(nc3ccccc32)c1C#N,2.23 (active)
18,CCN1CCCC1CNc1ncnc2c1[nH]c1ccc(F)cc12 (centres undefined),3.05 (active)
19,O=C(Nc1ccc(Oc2ccccc2)cc1)c1ccco1,1.11
20,CCOC(=O)c1c(NC(=O)c2ccc(Br)o2)sc2c1CCCC2,2.17 (active)
21,CCCCN(CCCC)C(=O)CCS(=O)(=O)c1ccc2c(c1)n(C)c(=O)c(=O)n2C,1.23
22,CN1CCCc2cc(C#N)c(=O)[nH]c21,2.4 (active)

row,SMILES,fluorescence fold increase
1,COc1cc(NS(=O)(=O)c2ccc(NC(C)=O)cc2)cc(OC)c1,1.13
2,COc1ccc(CC(=O)Nc2ccc(-c3nnc(-c4ccccc4)o3)cc2)cc1,2.23 (active)
3,Cc1ccc(-n2nc3c(c2NC(=O)CCC2CCCCC2)CS(=O)C3)cc1 (centres undefined),1.14
4,CC(C)C(=O)N1c2ccccc2NC2=C(C(=O)CCC2)C1c1ccc(N(C)C)cc1 (centres undefined),1.05
5,O=C(NCCc1ccc2c(c1)OCCO2)c1cc2ccccc2o1,1.11
6,CNC(=O)NCCN1CCCC1=O,1.05
7,O=C(NCc1ccccn1)c1cnc2sccn2c1=O,2.7 (active)
8,COc1ccc(-n2c(C)nc3c(cnn3-c3ccccc3)c2=O)cc1,1.1
9,COc1ccccc1NC1=NC(c2ccc(Cl)cc2)N=C(N)N1 (centres undefined),1.03
10,COc1cccc(-n2cc3c(c2-c2ccccc2)c(=O)n(C)c(=O)n3C)c1,2.35 (active)
11,Cc1nc2cc(-c3ccc(F)cc3)nn2c(N2CCOCC2)c1C,1.16
12,COc1ccc(Cl)cc1S(=O)(=O)N1CCN(CC(=O)C(C)(C)C)CC1,0.9
13,Cc1cc(=O)oc(C)c1C(=O)Nc1cnc2ccccc2c1,1.27
14,O=C(c1cccs1)N1CCN(C(=O)N2CCOCC2)CC1,1.11
15,COCCn1nnnc1C(c1cc2ccc(OC)cc2[nH]c1=O)N1CCc2ccccc2C1 (centres undefined),1.12
16,CCn1c(SCC(=O)NCC2CCCO2)nc2cc(S(=O)(=O)N3CCCCC3)ccc21 (centres undefined),1
17,C=C(Br)Cn1c(CCCC)nc2ccccc21,1.05
18,COc1ccc(OC)c(NC(=O)CSc2nc(N)c(-c3ccccc3)c(=O)[nH]2)c1,1.08
19,N#Cc1nc(COc2ccc(Cl)cc2)oc1N1CCCC1,1.02
20,Cc1nc(N2CCN(c3ncccn3)CC2)c2oc3ccccc3c2n1,1.16
